FMDV inh = High Throughput Screening for Foot and Mouth Disease Virus Antivirals; Potency, µM (top dose mostly 57.9 µM), actives largely listed as inhibitors; AID 1159524, 2015; hit rate 1.2% among 410,000; FMDV antiviral cell-based qHTS; calls by dose curve; tested in HEK293T cells; further: read-out not given here; nearly all actives have a fitted effect of over 45% in size
LASV entry inh = qHTS for Inhibitors of binding or entry into cells for Lassa Virus; Lassa virus pseudotype entry inhibition, cell reporter; Potency, µM (doses to about 37.9 µM), actives largely listed as inhibitors; hit rate 1.2% among 300,000; calls by dose curve; tested in HEK293 cells; further: nearly all actives have a fitted effect of over 50% in size
Marburg entry inh = qHTS for inhibitors of binding or entry into cells for Marburg Virus. Marburg virus pseudotyped entry inhibition, cell reporter. Potency, µM (top dose mostly 37.8 µM), usual class: inhibitors. hit rate 1.8% among 300,000; calls by dose curve; tested in HEK293 cells
HCV inh = qHTS Assay for Inhibitors of Hepatitis C Virus (HCV). Huh7.5.1 HCVcc-Cre infection, luciferase reporter, 44 h. Potency, µM (titrated, usually from 41.8 µM), hits mostly inhibitors. AID 651820, 2012. hit rate 3.4% among 340,000; active means well fitted inhibition curve with a large enough effect; inconclusive means small, poorly fitted or top-dose-only effect, or another doubt; inactive means no such curve, though single readings can be large or run the other way
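1,000 cells/well; 4 h culture; + compound; + HCVcc-Cre (~0.5 moi); 44 h; luciferase substrate, RT 15 min; read 15 sec.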
HCMV antiviral = qHTS Assay for inhibitors of the human cytomegalovirus (HCMV). AID 1259415, 2018. activity change, negative = inhibition, % at 57.5 µM. HFF cells, HCMV-luciferase reporter, 72 h; hits give low values. hit rate 4.5% among 410,000; in the data active means activity change below about -60%; inconclusive means no clear call, values can overlap the other calls; inactive means above about -39%
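Human foreskin fibroblasts infected with luciferase-reporter HCMV at MOI 1 PFU/cell, compounds at two doses. Luciferase measured 72 h post infection; normalized to buffer-only basal and Salinomycin (10uM) controls.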
A number is an active result; . = inactive; ? = inconclusive; / = no result shown; ! = a repeat was not active. Most compounds without a hit are left out; they make up all but 7.9% or so of the library.

SMILES	FMDV inh	LASV entry inh	Marburg entry inh	HCV inh	HCMV antiviral
CCOC(=O)N/N=C1/C[C@@H](O)[C@@H](O)[C@@H]2[C@H]3C(=O)N(c4ccc(F)cc4F)C(=O)[C@@H]3CC[C@@H]12	/	/	.	/	/
CCc1ccc(NC(=O)c2ccc(F)c(S(=O)(=O)N3CCC(C)CC3)c2)cc1	?	?	/	/	.
CC(=O)c1c(N2CCCC2)[nH]c(-c2ccccc2)nc1=S	.	.	.	22µM	.
COc1ccc(CCNC(=O)C(=O)NCCC2CCCCN2S(=O)(=O)c2cccs2)cc1 (stereo not given)	31.6µM	?	.	?	.
COc1ccccc1N(C)S(=O)(=O)c1ccc(C(=O)Nc2nc(C)c(C(C)=O)s2)cc1	?	/	/	.	.
Cn1ccc(NC(=O)CCl)n1	?	?	?	?	-99
CCCCn1c(SCC(=O)NCc2ccco2)nc2ccccc2c1=O	.	.	.	?	.
COc1ccc(NC(=O)c2ccc([N+](=O)[O-])o2)cc1	.	.	11µM	?	-101
CCC1(OC(=O)CN)C(=O)OCc2c1cc1n(c2=O)Cc2cc3ccccc3nc2-1 (stereo not given)	.	?	?	?	/
CCCC(=O)Nc1ccc(Cl)c(NC(=O)CC)c1	.	.	?	.	.
Cn1c(CNc2ccccn2)c(C#N)c2ccccc21	.	.	.	11µM	.
C=CCN(c1ccc(C(=O)Nc2ccc(C)cc2)cc1)S(C)(=O)=O	.	?	.	.	.
COc1ccc(Nc2nc3c(S(=O)(=O)c4ccc(Br)cc4)nnn3c3ccsc23)c(OC)c1	.	.	/	/	.
COc1cc(OC)c(C(=O)/C=C/c2ccc(OCc3ccccc3)c(OC)c2)c(OC)c1	?	?	11.2µM	?	?
CSc1ccc(-c2nc3ccc(C)cn3c2Nc2ccccc2C)cc1	.	.	.	/	.
Cc1cccc(CNC(=O)C(C)n2nc(C)c3c(C)n(-c4ccccc4)nc3c2=O)c1 (stereo not given)	.	.	.	10µM	.
CCN1C(=S)NC(c2cccs2)C(C(=O)OC)=C1C (stereo not given)	/	?	.	/	/
CCN(CC(=O)Nc1ccc(OC)c(OC)c1)CC(=O)Nc1ccccc1C(F)(F)F	.	.	.	.	.
Cc1ccc(C(=O)Nc2cccc(-c3nc(CNC(=O)[C@@H]4C[C@@H](C)NC(=S)N4)c(C)o3)c2)s1	.	/	/	/	/
COc1ccc(NC(=O)Cc2ccccc2F)cc1S(=O)(=O)N1CCCCC1	.	/	/	?	.
O=C(Nc1ccc2oc(-c3ccncc3)nc2c1)c1ccc([N+](=O)[O-])o1	.	.	?	10µM	-102
O=C(NCCN1CCOCC1)c1ccc(Cl)c(Cl)c1	.	.	.	.	.
CCCC(=O)Nc1sc2c(c1C(=O)OC)C(C(=O)OC)CC2 (stereo not given)	.	.	?	?	.
Nc1ccc(Br)c2cccnc12	.	.	?	?	.
Cc1ccc(-c2nc(=S)c3c(n2Cc2ccco2)CC(C)(C)OC3)cc1	?	.	13µM	.	/
SMILES	FMDV inh	LASV entry inh	Marburg entry inh	HCV inh	HCMV antiviral
CCOc1ccc(CN2C(=O)c3ccccc3Sc3ccc(C(=O)NCc4ccc5c(c4)OCO5)cc32)cc1	.	.	?	/	.
Cc1nc2c(cnn2-c2ccccc2Cl)c(=O)n1-c1ccc(C(C)C)cc1	?	9.2µM	15µM	?	-60!
COc1ccc(CNC(=O)C(C)N2Cc3ccccc3C2=O)cc1 (stereo not given)	.	.	/	/	.
COc1ccc(C)cc1N=Nc1ccc(O)c2ncccc12	.	/	/	?	-100
OC(CN1CCCCC1)Cn1c2ccc(Cl)cc2c2cc(Cl)ccc21 (stereo not given)	?	.	10µM	?	.
CCn1cc(C(=O)NCCc2ccc(C)cc2)c(=O)c2cc(S(=O)(=O)N3CCc4ccccc4C3)ccc21	.	.	?	/	.
Nc1c(S(=O)(=O)c2cccs2)c2nc3ccccc3nc2n1CCc1ccccc1	/	/	.	/	/
FC(F)(F)c1nc2nc(Cl)c(Cl)nc2[nH]1	.	/	/	/	.
COc1ccc(Cl)cc1NC(=O)C1CCCN(S(=O)(=O)c2ccc3c(c2)CCCC(=O)N3)C1 (stereo not given)	.	?	/	/	.
O=c1oc2ccccc2cc1-c1cn2cc(Cc3ccccc3F)sc2n1	.	.	?	/	.
CCCc1ccc(OCc2ccc(C(=O)N3CCN(c4ccccn4)CC3)o2)c(OC)c1	?	.	23µM	?	.
Cc1cc(C(=O)COC(=O)C2=COCCO2)c(C)n1-c1ccc2c(c1)OCO2	.	.	.	.	.
O=c1c2c3c(sc2n(CCN2CCCCC2)c(=O)n1Cc1ccco1)CCCCC3	.	.	16.4µM	?	.
O=C(C1CCC(CNS(=O)(=O)c2cccs2)CC1)N1CCN(c2ccc(F)cc2)CC1 (stereo not given)	?	?	3.2µM	?	?
Cc1ccc(OCC(=O)Nc2ccc3nn(-c4ccc(Cl)cc4)nc3c2)cc1	.	?	/	/	.
O=C(NC(=S)NNC(=O)c1cccs1)c1ccco1	.	.	.	?	.
Cc1ccc(-c2cc(C(=O)N/N=C/c3c(C)nn(C)c3C)c3ccccc3n2)cc1C	.	?	?	35µM	.
COc1cccc(NC(=O)COc2cc(O)c3c(c2)OC(C)(C)CC3=O)c1	.	/	/	.	.
CC(Oc1ccc(Cl)cc1Cl)C(=O)N(C)c1ccccc1 (stereo not given)	.	/	/	.	-67.2
COc1ccccc1OCC(=O)c1[nH]c(C)c(C(C)=O)c1C	20µM	?	?	?	.
COCCNCCCOc1ccc(Br)cc1Cl	.	?	?	10µM	.
COc1cc(C(=S)N2CCOCC2)ccc1OS(=O)(=O)c1ccc(NC(C)=O)cc1	13µM	?	?	?	-73
O=C(CN1CCOCC1)Nc1nc(-c2ccc3c(c2)CCN3S(=O)(=O)c2ccccc2)cs1	22.4µM	?	?	3.55µM	-88.4
C/C(=N\NC(=O)CCc1ccccc1)C1C(=O)c2ccccc2C1=O	.	?	?	.	-87
CSc1nc2ccccc2n1CC(=O)N1CCCCC1	.	.	.	.	.
SMILES	FMDV inh	LASV entry inh	Marburg entry inh	HCV inh	HCMV antiviral
Cc1cc(-c2ccccc2)c(C#N)c(N)n1	.	.	?	7.94µM	.
Nc1ncnc2c1ncn2C1OC(CO)C2OC21 (stereo not given)	.	/	/	/	.
CC1=C[S+](=O)([O-])CC1SC1=NC2C=CC=CC2=N1 (stereo not given)	/	/	.	/	/
c1ccc(Cc2nnc3n2CCN(Cc2cnc(-c4ccccc4)s2)CC3)cc1	.	/	/	/	/
O=C(Nc1nc(-c2ccc(F)cc2)cs1)C1CCN(C(=O)c2ccc(F)cc2)CC1	11.2µM	.	11.2µM	?	-79.9
O=c1[nH]c2ccccc2nc1C(F)(F)F	.	.	.	.	.

Screens (PubChem)
